PubChem BioAssay (NCATS)
Results filed as inconclusive are left out. Calls of active or inactive are those of the source. Calls come from the whole dose curve; as a rule, active = well fitted curve in the direction sought with a large enough effect; inconclusive = small, poorly fitted or top-dose-only effect, or another doubt; inactive = no such curve, though single readings can be large; an effect the other way counts as inactive or inconclusive.

Legend:
[1] = molecular target: Glutathione peroxidase 1 (Homo sapiens) (UniProt P07203); experiment: Primary qHTS Assay for Inhibitors of Recombinant Selenoprotein Glutathione Peroxidase 1 (GPX1) (AID 1845191); note: nearly all actives have a fitted effect of over 65% in size; for activity, negative = inhibition: % is set by controls: 0 for no effect and ±100 for the full control effect
Glutathione peroxidase 1 (Homo sapiens), sequence (P07203 whole entry, looked up): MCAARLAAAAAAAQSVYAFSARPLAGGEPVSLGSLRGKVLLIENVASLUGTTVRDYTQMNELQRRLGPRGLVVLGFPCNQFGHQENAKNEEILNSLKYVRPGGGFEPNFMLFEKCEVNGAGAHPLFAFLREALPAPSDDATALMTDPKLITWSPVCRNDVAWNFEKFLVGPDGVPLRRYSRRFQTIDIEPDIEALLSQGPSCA
Method in brief: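 GR-coupled assay: compounds preincubated 30 min at room temperature with GPX1, then reaction started with CHP; final 10 nM GPX1, 1 mM GSH, 0.5 mM CHP, 0.5 mM NADPH, 100 nM GR, 0.01% BSA, pH 7.5 Tris buffer. NADPH fluorescence (340/450 nm) read at 0 and 15 min.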

[2] = molecular target: Phospholipid hydroperoxide glutathione peroxidase GPX4 (Homo sapiens) (UniProt P36969); experiment: Primary qHTS Assay for Inhibitors of Recombinant Selenoprotein Glutathione Peroxidase 4 (GPX4) (AID 1845192); note: nearly all actives have a fitted effect of over 65% in size; for activity change, negative = inhibition: series mostly up to about 50 µM; % is set by controls: 0 for no effect and ±100 for the full control effect
Phospholipid hydroperoxide glutathione peroxidase GPX4 (Homo sapiens), sequence (P36969 whole entry, looked up): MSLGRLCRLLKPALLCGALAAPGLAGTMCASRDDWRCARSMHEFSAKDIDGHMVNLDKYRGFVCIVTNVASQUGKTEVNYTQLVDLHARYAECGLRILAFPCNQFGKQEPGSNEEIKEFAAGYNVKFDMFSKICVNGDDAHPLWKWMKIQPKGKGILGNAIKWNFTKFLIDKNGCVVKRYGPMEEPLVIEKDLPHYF
Method in brief: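 GR-coupled assay: recombinant GPX4 preincubated 30 min with compound at room temperature; final 200 nM GPX4, 1 mM GSH, 0.5 mM cumene hydroperoxide, 0.5 mM NADPH, 100 nM GR, 0.01% BSA, pH 7.5 Tris. NADPH fluorescence (340/450 nm) read at 0 and 15 min.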

[3] = molecular target: Luciferin 4-monooxygenase (Photinus pyralis) (UniProt P08659); experiment: Primary firefly luciferase (FLuc) qHTS assay for identification of artifact compounds. (AID 1845220); note: nearly all actives have a fitted effect of over 60% in size;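 for activity change, negative = inhibition: series mostly up to about 54 µM; plate controls were DMSO vehicle for no effect and no enzyme for full effect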
Method in brief: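 D-luciferin and ATP (10 uM each, final) in Tris acetate buffer pH 7.6 were incubated with compounds for 15 min at room temperature. The reaction was started with 10 nM Photinus pyralis luciferase and luminescence read after 5 min. Percent inhibition was fitted to a 4-parameter Hill equation.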

[4] = Primary fluorescence-based thiol-reactive (MSTI) qHTS assay for identification of artifact compounds. (AID 1845221); note: nearly all actives have a fitted effect of over 65% in size; note: potency is the fitted concentration of half-maximal effect;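 for activity change, negative = thiol reactive: series mostly up to about 54 µM; thiol-reactive compounds lower the probe fluorescence signal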
Method in brief: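 MSTI probe at 4 uM final in 2% DMSO/PBS pH 7.4; compounds, 1 h at room temperature in dark. Fluorescence Ex/Em 525/598 nm, normalised to Acetyl-MSTI and MSTI, fitted to 4-parameter Hill.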

[5] = tested on: Nanoluciferase (engineered Oplophorus gracilirostris luciferase); experiment: Primary Nanoluciferase (NLuc) qHTS assay for identification of artifact compounds. (AID 1845222);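 note: series mostly up to about 54 µM; 0% = DMSO and -100% = no enzyme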
Method in brief: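 Diluted conditioned medium from NLuc-expressing S16 cells treated with compounds for 15 min at room temperature, then Nano-Glo substrate added; luminescence read after 5 min. Percent inhibition versus no-enzyme and DMSO controls fitted to 4-parameter Hill equation.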

[6] = Primary redox qHTS assay for identification of artifact compounds. (AID 1845223);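 note: 0% = DMSO and 100% = reference compound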
Method in brief: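 Amplex Red (25 uM) and HRP (250 mU/mL) in HBSS, with compounds for 15 min, then 250 uM DTT for 30 min, room temperature, dark. Fluorescence 525/598 nm read; normalized to DMSO and 10 uM DA3003; Hill fit.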

CC1CCC2(C(=O)OC3OC(CO)C(O)C(O)C3O)CCC3(C(=O)O)C(=CCC4C5(C)CCC(OC6OC(C)C(O)C(O)C6O)C(C)(C)C5CCC43C)C2C1C (configuration not stated)
inactive: Potency [1] | Potency [2] | Potency [3] | Potency [4] | Potency [5] | Potency [6]

Cc1cc(C)c(S(=O)(=O)N(Cc2ccc(-c3cccc(S(C)(=O)=O)c3)cc2)Cc2ccc(C(F)(F)F)o2)c(C)c1
inactive: Potency [1] | Potency [2] | Potency [3] | Potency [4] | Potency [5] | Potency [6]

CC(c1c[nH]c2ccccc12)C(O)C(=O)O (configuration not stated)
inactive: Potency [1] | Potency [2] | Potency [3] | Potency [5] | Potency [6]
active: Potency [4] 10.6 µM

OC[C@H]1O[C@@H](n2cnc3c(NCc4ccc(O)cc4)ncnc32)[C@H](O)[C@@H]1O
inactive: Potency [1] | Potency [2] | Potency [3] | Potency [4] | Potency [5] | Potency [6]

C[C@@H]1CC[C@]2(C)C3(C)CC[C@@]2(OC3=O)[C@@]12C[C@H](c1ccoc1)OC2=O
inactive: Potency [1] | Potency [2] | Potency [3] | Potency [4] | Potency [5] | Potency [6]

C=C1CCC2(OC1)OC1CC3C4CC=C5CC(O)CC(O[C@@H]6OC[C@@H](O)[C@H](O)[C@H]6O)C5(C)C4CCC3(C)C1(O)C2C (some centres not stated)
inactive: Potency [1] | Potency [2] | Potency [3] | Potency [4] | Potency [5] | Potency [6]

C=C(C)C1CC2(CO)C(=CC1=O)CCC(O)C2C (configuration not stated)
inactive: Potency [1] | Potency [2] | Potency [3] | Potency [4] | Potency [5] | Potency [6]

COc1cc2c(cc1OC)CN(C(=O)[C@@H](NCc1ccncc1)C(C)(C)C)CC2
inactive: Potency [1] | Potency [2] | Potency [3] | Potency [4] | Potency [5] | Potency [6]

CC1OC(OC2C(CO)OC(OCC3OC(OC(=O)C45CCC(C)(C)CC4C4=CCC6C7(C)CCC(OC8OC(C(=O)O)C(O)C(OC9OC(CO)C(O)C(O)C9O)C8O)C(C)(C)C7CCC6(C)C4(C)CC5)C(O)C(O)C3O)C(O)C2O)C(O)C(O)C1O (configuration not stated)
inactive: activity, negative = inhibition [1] -12.7% [at 9.52 µM] | activity change, negative = inhibition [2] -11.9% [at 9.73 µM] | activity change, negative = inhibition [3] -1.13% [at 11.6 µM] | activity change, negative = thiol reactive [4] 336% [at 11.5 µM] | activity, negative = inhibition [5] 0% [at 11.6 µM] | redox activity (% of DA3003) [6] 7.33% [at 11.5 µM]

COc1cc(CC(COC2OC(CO)C(O)C(O)C2O)c2cc(/C=C/CO)cc(OC)c2O)ccc1O (configuration not stated)
active: Potency [4] 9.22 µM
inactive: Potency [1] | Potency [2] | Potency [3] | Potency [5] | Potency [6]

CC(C)CC(=O)O[C@@H]1OC=C(CO[C@@H]2O[C@H](CO[C@@H]3O[C@H](CO)[C@@H](O)[C@H](O)[C@H]3O)[C@@H](O)[C@H](O)[C@H]2O)[C@H]2C[C@H](O)[C@@H](CO)[C@@H]12
inactive: Potency [1] | Potency [2] | Potency [3] | Potency [4] | Potency [5] | Potency [6]

COC1(CC(C)C)NC(=O)C(O)(Cc2ccccc2)NC1=O (configuration not stated)
inactive: Potency [1] | Potency [2] | Potency [3] | Potency [4] | Potency [5] | Potency [6]

C=C1CC2C3(C)C(O)CC(=O)C(C)(C)C3C(OC(C)=O)C(OC(C)=O)C2(C)C2C(=O)OC(C)(C(=O)OC)C(=O)C12C (configuration not stated)
inactive: Potency [1] | Potency [2] | Potency [3] | Potency [4] | Potency [5] | Potency [6]

CNC(=O)c1ccc2cc([C@@]3(O)CCn4cncc43)ccc2c1
inactive: Potency [1] | Potency [2] | Potency [3] | Potency [4] | Potency [5] | Potency [6]

C[C@@H]1O[C@@H](O[C@H]2[C@H](O[C@H]3CC[C@@]4(C)C(CC[C@]5(C)C4CC=C4[C@@H]6CC(C)(C)CC[C@]6(C(=O)O)CC[C@]45C)[C@]3(C)CO)OC[C@H](O)[C@@H]2O)[C@H](O)[C@H](O[C@@H]2OC[C@@H](O)[C@H](O)[C@H]2O)[C@H]1O (some centres not stated)
inactive: Potency [1] | Potency [2] | outcome [3] inactive [at 11.6 µM] | activity change, negative = thiol reactive [4] 366% [at 11.5 µM] | activity, negative = inhibition [5] 0.957% [at 11.6 µM] | redox activity (% of DA3003) [6] 0.416% [at 11.5 µM]

CCOC(=O)c1ccc(N(C)c2csc(-c3ccccc3)n2)cc1
inactive: Potency [1] | Potency [2] | Potency [3] | Potency [4] | Potency [5] | Potency [6]

COCC(=O)N1CCc2cc(-c3csc(NC(=O)c4cc(OC)cc(OC)c4)n3)ccc21
inactive: Potency [1] | Potency [2] | Potency [3] | Potency [4] | Potency [5] | Potency [6]

CC(C)(O)/C=C1/C(=O)C(C)(C)C(=O)C(C)(C)C1(O)O[C@@H]1O[C@H](COC(=O)c2cc(O)c(O)c(O)c2)[C@@H](O)[C@H](O)[C@H]1O (some centres not stated)
inactive: Potency [1] | Potency [2] | Potency [3] | Potency [5] | Potency [6]
active: Potency [4] 0.707 µM

C/C=C(\C)C(=O)O[C@@H](C)[C@H]1CC[C@]2(O)C3CCC4C[C@@H](OC5CC(OC)C(OC6CC(OC)C(OC7CC(OC)C(OC8OC(C)C(OC9OC(CO)C(O)C(O)C9O)C(OC)C8O)C(C)O7)C(C)O6)C(C)O5)CC[C@]4(C)C3[C@H](O)[C@@H](O)[C@]12C (some centres not stated)
inactive: outcome [1] inactive [at 9.52 µM] | activity change, negative = inhibition [2] -0.387% [at 9.73 µM] | outcome [3] inactive [at 11.6 µM] | activity change, negative = thiol reactive [4] 94.5% [at 11.5 µM] | activity, negative = inhibition [5] 0.355% [at 11.6 µM] | redox activity (% of DA3003) [6] 14% [at 11.5 µM]

C=C1C[C@]23C[C@H]1CC[C@H]2[C@@]12C=C[C@H](O)[C@@](C)(C(=O)O1)[C@H]2[C@@H]3C(=O)O
inactive: Potency [1] | Potency [2] | Potency [3] | Potency [4] | Potency [5] | Potency [6]

CN1CCC(c2c[nH]c3ccc(NC(=O)c4ccc(F)cc4)cc23)CC1
inactive: Potency [1] | Potency [2] | Potency [3] | Potency [4] | Potency [5] | Potency [6]

CCC(=O)N[C@@H]1Cc2ccccc2[C@H](c2ccccc2)C1
inactive: Potency [1] | Potency [2] | Potency [3] | Potency [4] | Potency [5] | Potency [6]
